According to ChEMBL document CHEMBL4513216, “Probing the Open Global Health Chemical Diversity Library for Multistage-Active Starting Points for Next-Generation Antimalarials” (ACS Infect Dis, 2020):
About 8,600 (12%) of roughly 69,000 compounds showed an effect of 50% or more. Only a selection was taken, and strong results are over-represented in it overall.

The molecules below were run on Plasmodium berghei (assay: Screen against P. berghei liver stage (PbLuc), transformed with Luciferase, at 10uM). Conditions: tested at 10 uM.
Assay type: functional, HepG2
Cc1cccc(NC(=O)CNC(=O)Cn2ncc(Cl)c(Cl)c2=O)c1C showed an INHIBITION of 5.14%. In the case of Cc1nc(CN2CCOCC2c2[nH]ncc2C)cs1 (stereo not drawn), the INHIBITION is reported as 8.335%. CN(Cc1nnc2ccccn12)C(=O)CCNC(=O)C(C)(C)C was tested, and the INHIBITION was 8.77%. Cc1nc(NC(=O)OC(C)(C)C)sc1C(=O)O was tested, and the INHIBITION was 46.6%. Work on Cc1nn(C)cc1CN1CCCCCC1c1ccc(Cl)cc1 (stereo not drawn) yielded an INHIBITION of 13.6%. For CCN1CCCC(C)(C(=O)NCc2nncn2CCc2ccccc2)C1 (stereo not drawn), the INHIBITION was 57%. With c1ccc2c(c1)CC(N1CCCC(NCc3cccc4nonc34)C1)C2 (stereo not drawn) the INHIBITION was 41.5%. COc1ccc(C)cc1C(=O)N1CCCC(n2cncn2)C1 (stereo not drawn) was tested, and the INHIBITION was -16%. For Cc1noc(CNc2ccc(CC(=O)N3CCSCC3)cc2)n1, the INHIBITION was 32.5%. For c1csc(CN2Cc3nc(CN4CCCC4)oc3C2)c1, the INHIBITION was 33.5%. CCCC1CCN(C(=O)c2coc(COc3ccc(OC)cc3)n2)C1 (stereo not drawn) gave an INHIBITION of 19.5%. CN(C)CCOCc1cncc2c1CCN(C(=O)C1CCOCC1)C2 was tested, and the INHIBITION was 55.4%. Work on Cc1cc2cc(CNC3CCN(S(C)(=O)=O)CC3)oc2cc1C yielded an INHIBITION of 49.6%. Molecule COc1ccc2c(C)c(C(=O)NC3CCOCC3)oc2c1 has an INHIBITION of -104%. COCCN(C)C(=O)c1cc2c(s1)CCN2C(=O)C1CC1 showed an INHIBITION of 37.5%. For Cn1nc(-c2ccc(Cl)cc2)c(Br)c1C(=O)O, the INHIBITION was 65.6%. Molecule O=C(NCc1cnc2n1CCN(CC1CC1)C2)C1CC1 has an INHIBITION of -30%. COc1c(C2CCCN2Cc2cn3ccsc3n2)c(C)nn1C (stereo not drawn) showed an INHIBITION of 65.6%. In the case of O=C1C[C@@H]2CC[C@H](CN1)N2c1cc(-c2ccccc2F)nc2ccnn12, the INHIBITION is reported as -7.53%. COc1cccc(CN(C)CC(=O)NC2(C)CCS(=O)(=O)C2)c1 (stereo not drawn) showed an INHIBITION of -27.9%. Molecule Cc1nc2cc(O)nn2c(C)c1CCC(=O)N(C)Cc1cscn1 has an INHIBITION of -16.6%. In the case of O=C(CCCn1cncn1)NC1CCc2nccn2C1 (stereo not drawn), the INHIBITION is reported as 62.1%. With O=c1occ(CN2CCCCCC2)c(O)c1CN1CCOCC1 the INHIBITION was -28.7%. In the case of CC1(C)CNC(=O)c2nc(CCN3CCCCC3CO)[nH]c2C1 (stereo not drawn), the INHIBITION is reported as 24.4%. CCn1cc(C(=O)Nc2cc(C(=O)OC)ccc2C(=O)OC)cn1 gave an INHIBITION of 13.3%. Molecule Cc1cc2c(c(-c3cncc(C(=O)N4CCCC4)n3)c1)OC(CN)C2 (stereo not drawn) has an INHIBITION of 57.3%. Work on CC(=O)N1CCOCC(Cc2ccc3c(ccn3C)c2)C1 (stereo not drawn) yielded an INHIBITION of -20.265%. For Cc1nc(C(C)C)ncc1C(=O)N1CCCC(N2CCCC2)C1 (stereo not drawn), the INHIBITION was 26.8%. For Cn1c2ccccc2c2ncn(CCCN3CCOCC3)c(=O)c21, the INHIBITION was 29.1%. In the case of COc1ccc(Oc2cncc(C3CCCN3C(C)=O)n2)cc1 (stereo not drawn), the INHIBITION is reported as -3.98%. With Cc1cc(C[S+]([O-])CC(=O)NCc2cccc(Cl)c2)no1 (stereo not drawn) the INHIBITION was 49.8%. Molecule Cc1noc(C)c1C(=O)N1CCCN(Cc2cscn2)CC1 has an INHIBITION of 9.64%. In the case of CC(C)N1CCc2ncn(C)c2C1C(=O)N1CCOCC1 (stereo not drawn), the INHIBITION is reported as 29%. Work on CC(=O)NCC(=O)Nc1cc(C)n(-c2ccc(Cl)cc2Cl)n1 yielded an INHIBITION of 50%. In the case of Cc1cc(-c2cc(C3CCOC3)c(C#N)c(N)n2)ccc1Cl (stereo not drawn), the INHIBITION is reported as 23.9%. CC(=O)NC1CCN(C(=O)Nc2cccc(C(F)(F)F)c2)CC1 was tested, and the INHIBITION was 27.9%. Molecule CN(Cc1ccsc1)C(=O)CS(=O)(=O)Cc1ccc(Cl)c(Cl)c1 has an INHIBITION of 9.32%. In the case of Cc1ccc(F)c2c1N(C(=O)c1cn(CC(=O)N(C)C)nn1)CCC2, the INHIBITION is reported as -9.21%. With O=C(c1cccnc1N1CCN(CCO)CC1)N1CCCC1 the INHIBITION was 43.6%. OC1CCCN(Cc2cn(CC3CCN(C4CCSCC4)CC3)nn2)C1 (stereo not drawn) was tested, and the INHIBITION was 18.3%. For O=c1cc(C2CCNCC2)nc(CCCc2ccccc2)[nH]1, the INHIBITION was 22.7%. In the case of Cc1ccc(CN2C[C@H](N3CCOCC3)[C@@H]3OCCC[C@@H]32)o1, the INHIBITION is reported as -22.1%. CC(=O)N1CCCN(C(=O)NC(C)c2ccc(C)o2)CC1 (stereo not drawn) was tested, and the INHIBITION was 11.3%. In the case of Cc1cc(C)c2nc(CN3CCCC(c4cc[nH]n4)C3)cc(O)c2c1 (stereo not drawn), the INHIBITION is reported as 78.5%. CCC(CO)N(C/C(C)=C/c1ccco1)Cc1ccsc1 (stereo not drawn) was tested, and the INHIBITION was 42.3%. O=C(NCCCn1ccnc1)N1CCCC1c1ccncc1 (stereo not drawn) showed an INHIBITION of 37%. Work on F[C@@H]1CN(CC2CCCCC2)C[C@@H]1OCc1nc2ccccc2o1 yielded an INHIBITION of 29.8%. For CN1CC(C(=O)NCCc2ccc3c(c2)OCCO3)CC1=O (stereo not drawn), the INHIBITION was 27.7%. Work on Cc1ccc(C(=O)NC(C)Cn2cccn2)c(=O)[nH]1 (stereo not drawn) yielded an INHIBITION of 42.6%. O=C(O)c1c(-c2cncnc2)ncc2c1CCN(Cc1cccnc1)C2 showed an INHIBITION of 96.1%. Cc1cc(C2CCCN2C(=O)NCc2c(C)cc(C)[nH]c2=O)on1 (stereo not drawn) showed an INHIBITION of 36.1%. With c1ccc(-c2nnc(CN3CCCC(Cn4cncn4)C3)o2)cc1 (stereo not drawn) the INHIBITION was 9.31%. Molecule CO[C@@H]1CCN(c2nnc(C)s2)C[C@@H]1Cc1ccccc1 has an INHIBITION of 37.8%. CSc1ccc(CN2C[C@@H]3CC[C@@](O)(c4ccc(C)cn4)[C@@H]3C2)cc1 gave an INHIBITION of 75.3%. Work on Cc1nn(C)c(Oc2cccc(F)c2)c1NC(=O)C1CCOCC1 yielded an INHIBITION of 62.9%. With CNc1cccc(C2CCCN(C(=O)c3coc(C)n3)C2)n1 (stereo not drawn) the INHIBITION was 41.2%. In the case of Cc1nc(CCC(N)=O)cc(C2CCCN2S(C)(=O)=O)n1 (stereo not drawn), the INHIBITION is reported as 26.1%. O=C1CC(N(C(=O)c2ccc(F)c(F)c2)C2CC2)C(=O)N1 (stereo not drawn) showed an INHIBITION of 15.3%. Fc1ccc(CNCCn2cccn2)cc1F gave an INHIBITION of 26.9%. CS(=O)(=O)N1CCCC(Cc2cnc(Br)cn2)C1 (stereo not drawn) gave an INHIBITION of 26.7%. With Cc1noc(C)c1-c1cccc(C2CCNCC2)n1 the INHIBITION was 5.11%. With N#Cc1c2n(c3c(N)ncnc13)CCCCC2 the INHIBITION was 44.4%. For Cc1nc(-c2ccsc2)ccc1C(=O)NCCN1CCN(C)CC1, the INHIBITION was 18.515%. CCOc1ccc2[nH]c(=O)c(CN3CCCC3c3ccccn3)cc2c1 (stereo not drawn) gave an INHIBITION of 32.7%. CN(C)C(=O)CN1C[C@H]2CCN(c3ncccn3)CC[C@H]2S1(=O)=O gave an INHIBITION of -85.3%. O=C(Cc1ccccn1)N1CC[C@]2(C[C@@H](Oc3ncccc3F)CO2)C1 gave an INHIBITION of 35.8%. NCc1cn(CC2CCCN(C(=O)CC3=CCCCC3)C2)nn1 (stereo not drawn) was tested, and the INHIBITION was 58.5%. With CN(Cc1ccccc1)CC1(O)CCCN(Cc2ccc(F)cc2)C1=O (stereo not drawn) the INHIBITION was 31.1%. Work on Cc1cnn(C2CN(CC(=O)NCCc3ccsc3)C2)c1 yielded an INHIBITION of 22.3%. With COCCNC(=O)Cn1nc(C(C)C)c2cnn(C(C)(C)C)c2c1=O the INHIBITION was -7.35%. Molecule O=C(c1cccnc1)N1CCc2ncnc(N3CCOCC3)c2CC1 has an INHIBITION of 41.6%. For CC(C)c1nc(C2CCCN2Cc2ccncc2Cl)no1 (stereo not drawn), the INHIBITION was 53.9%. CCOc1c(Br)cc(CNCCc2nnc3n2CCCCC3)cc1OC was tested, and the INHIBITION was 55.4%. Molecule COCCCN(Cc1ccccn1)S(=O)(=O)Cc1ccccc1 has an INHIBITION of 46.1%. Molecule Fc1cccc(OC2CCN(CCn3cc4ccccc4n3)CC2)c1 has an INHIBITION of 75.2%. Molecule Cc1c(C2CCCN(C(=O)C3CC3)C2)n2c(nc1=O)CCC2 (stereo not drawn) has an INHIBITION of 28.4%. Molecule CCCn1nccc1-c1nccnc1CC1CCN(C(C)=O)C1 (stereo not drawn) has an INHIBITION of 7.19%. Cc1cccc(CN2CCCC3(Cc4ccccc4CNC3=O)C2)n1 (stereo not drawn) gave an INHIBITION of 9.32%. OCC1(NCc2cnc(-c3ccccn3)s2)CCOCC1 gave an INHIBITION of -16.4%. CC(C)CCN1CCC2(CCCN(c3nncs3)C2)C1 (stereo not drawn) gave an INHIBITION of 4.1%. In the case of Cc1cc(C)n(CC2CN(CC(=O)N3CCNC3=O)CCO2)n1 (stereo not drawn), the INHIBITION is reported as -3.7%. CC(=O)N1CCN(C(=O)c2ccc3ccn(C)c3c2)CC1 showed an INHIBITION of 63.3%. CC(=O)N1CCC(NC(=O)c2cc(Cl)ccc2O)CC1 gave an INHIBITION of 61%. With O=C(Cn1c(=O)oc2ccccc21)N1Cc2cnn(CCO)c2C1 the INHIBITION was 13.7%. COc1ccc(CNC2CCCN(Cc3noc(C)n3)C2)cc1F (stereo not drawn) gave an INHIBITION of 40.3%. CCOCc1ccc(CNc2nc(OC)ncc2Cl)cc1 gave an INHIBITION of 35.4%. Work on Cc1cccc(NC(=O)[C@@H]2CCCN2CC(=O)N2CCCCCC2)n1 yielded an INHIBITION of -3.83%. c1cnc(Nc2ccc(C3CCCCN3)cn2)cn1 (stereo not drawn) was tested, and the INHIBITION was -15.1%. Work on CO[C@H]1CN(C(=O)c2ccccn2)[C@@H]2CCCO[C@H]12 yielded an INHIBITION of 36.4%. In the case of CC(=O)Nc1nc(C(=O)N2CCCC(n3ccnc3C)C2)cs1 (stereo not drawn), the INHIBITION is reported as 0.411%. In the case of Cc1nc(CN(CCS(C)(=O)=O)C(C)C)cs1, the INHIBITION is reported as 53.6%. Cc1nc(NCc2nnc(C)n2C)c2c(CC(C)C)csc2n1 gave an INHIBITION of 46.6%. With CCn1cc(CN2CCCC(CO)(CCc3ccccc3)C2)c(C)n1 (stereo not drawn) the INHIBITION was 53.1%. CC(CC(=O)NCCNS(C)(=O)=O)C1CCCCC1 (stereo not drawn) was tested, and the INHIBITION was 44.5%. Work on O=C(O)c1ccccc1-n1cnc(CN2CCCc3ccccc32)c1 yielded an INHIBITION of 23%. O=C1NCCCC12CCN(Cc1ccc(-c3ccccc3)s1)C2 (stereo not drawn) showed an INHIBITION of 21.2%. For CNc1snc(C)c1C(=O)N1CCCC(n2nc(C)nc2C)C1 (stereo not drawn), the INHIBITION was 19.4%. Work on CC(=O)N1CC(C)CN(Cc2ccon2)c2ccccc21 (stereo not drawn) yielded an INHIBITION of 18%. In the case of NC(=O)CN(Cc1ncc(-c2ccccc2)o1)C1CCCC1, the INHIBITION is reported as -32%. Molecule CC(Cc1ccco1)NC(=O)NCc1ncnn1C (stereo not drawn) has an INHIBITION of 86.2%. COC[C@@H]1CC[C@H]2[C@H](CCN2C(=O)c2ccncc2F)O1 gave an INHIBITION of 29%. For CCN1CCC2(CC1)CC(NC(=O)c1csnn1)c1ccccc1O2 (stereo not drawn), the INHIBITION was 41.2%. CCO[C@@H]1CC[C@H]2[C@H]1OCCN2CC1CCC1 gave an INHIBITION of 54.7%. CC(C)CC(=O)N1C[C@H]2CCCN(S(=O)(=O)c3ccc(Cl)s3)[C@H]2C1 gave an INHIBITION of -29.9%. In the case of O=C(O)c1ccc(CC2CCN(S(=O)(=O)N3CCOCC3)C2)cc1 (stereo not drawn), the INHIBITION is reported as 32.5%. Work on CCOc1ccccc1C(CC(=O)Nc1ccncc1)NC(C)=O (stereo not drawn) yielded an INHIBITION of 26.9%. For Cc1c(Cn2c(=O)cnc3ccccc32)cnn1C, the INHIBITION was 34%. O=C(NCCN1CCCCC1)c1ccn(-c2ccccc2)n1 showed an INHIBITION of 19.6%.
